A word on the AC50: it is the concentration at which the activity in the assay is half-maximal.

The values below come from PubChem BioAssay (EPA / NIEHS).

Test [1] is described as follows: CCTE_Deisenroth_AIME_384WELL_CTox_Active: Cytotoxicity Assessment (CTOX) in CCTE's 384-well Estrogen Receptor Transactivation Assay with AIME metabolic competence (metabolism positive), Deisenroth Lab (AID 2284037).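 Also: chemicals first conditioned 2 h by alginate-bound induced rat liver S9 before cells; activity means signal loss indicating cell death.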 A digest of the protocol:
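VM7Luc4E2 breast cells received medium pre-incubated 2 h with chemical over alginate microspheres holding induced male Sprague Dawley rat liver S9; viability read 24 h later by protease-substrate fluorescence. Loss of signal, bidirectional fit, 0.002–200 uM.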

Test [2] addresses Estrogen receptor (Homo sapiens) (UniProt P03372). Kind of test: CCTE_Deisenroth_AIME_384WELL_LUC_Inactive: CCTE's 384-well Estrogen Receptor Transactivation Assay without AIME metabolic competence (ERTA luciferase; metabolism negative), Deisenroth Lab (AID 2284038).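 Also: hits raise estrogen receptor luciferase signal so potencies reflect agonists.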 A digest of the protocol:
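Metabolism-negative mode: AIME lids stamped in alginate-water, no hepatic S9. 2 h chemical incubation → medium onto VM7Luc4E2 ERTA, 24 h. Readout luciferase luminescence; gain-of-signal fit vs 17beta-estradiol. Conc. 0.002 - 200 uM.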

A short description of test [3]: CCTE_Deisenroth_AIME_384WELL_CTox_Inactive: Cytotoxicity Assessment (CTOX) in CCTE's 384-well Estrogen Receptor Transactivation Assay without AIME metabolic competence (metabolism negative), Deisenroth Lab (AID 2284039).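 Also: cell viability via live-cell protease substrate cleaved to fluorescent probe; cells exposed 24 h to medium preincubated 2 h with alginate-water beads without S9.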 A digest of the protocol:
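Fluorescent protease-substrate viability readout after 24 h exposure of VM7Luc4E2 cells to conditioned medium. Chemicals (0.002–200 uM) first sat 2 h over alginate-water beads, no S9. Data fitted bidirectionally, loss of signal meaning viability loss.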

Test [4] addresses Estrogen receptor (Homo sapiens) (UniProt P03372). Kind of test: CCTE_Deisenroth_AIME_384WELL_LUC_Shift: CCTE's 384-well Estrogen Receptor Transactivation Assay with AIME metabolic competence data shift (ERTA luciferase; difference in metabolism positive and negative), Deisenroth Lab (AID 2284041; active = hit-call score of the fitted dose curve at least 0.9, where 1 is the maximum; inactive = score below 0.9;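 also: shift is response with S9 minus without S9 so positive means metabolism raised ER signal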). A digest of the protocol: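 Here, parent compounds undergo 2 h phase I metabolism by PB/BNF-induced rat S9 before 24 h transactivation in VM7Luc4E2 cells; the curve models S9-positive minus S9-negative response over a 10-point series.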

Test [5] has the same target. As to the kind of experiment: CCTE_Deisenroth_AIME_384WELL_LUC_Active: CCTE's 384-well Estrogen Receptor Transactivation Assay with AIME metabolic competence (ERTA luciferase; metabolism positive), Deisenroth Lab (AID 2284030). A digest of the protocol: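 Readout: bioluminescent luciferase induction in VM7Luc4E2 cells 24 hour after receiving medium from a 2 h rat hepatic S9 (induced, alginate microsphere) metabolism step. Concentrations 0.002 - 200 uM; activity scaled to 17beta-estradiol positive control.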

Test [6] is described as follows: CCTE_Shafer_MEA_dev_firing_rate_mean: CCTE's Neural Network Formation Assay for Mean Firing Rate, Shafer Lab (AID 2284031; active = hit-call score of the fitted dose curve at least 0.9, where 1 is the maximum; inactive = score below 0.9;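 as to AC50: curve fitted for loss of firing so AC50 reflects decreased mean firing rate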). A digest of the protocol: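 Read-out: spike count/recording length, averaged over active electrodes, then AUC across days 5, 7, 9, 12. Rat cortical cultures on MEA; continuous 12-day exposure, media and treatment renewed DIV 5, 9; DMSO baseline.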

A short description of test [7]: CCTE_Shafer_MEA_dev_per_burst_spike_percent: CCTE's Neural Network Formation Assay for Percent of Spikes in a Burst, Shafer Lab (AID 2284032; active = hit-call score of the fitted dose curve at least 0.9, where 1 is the maximum; inactive = score below 0.9;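 as to AC50: fitted as a decrease in burst spike percentage below DMSO baseline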). A digest of the protocol: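 Value is trapezoidal AUC over recordings on days 5, 7, 9 and 12 of the well-mean fraction of spikes falling in single-electrode bursts; rat cortical cultures exposed continuously from plating, treatment renewed DIV 5 and 9, fitted downward against DMSO.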

The nature of test [8]: CCTE_Shafer_MEA_dev_burst_rate: CCTE's Neural Network Formation Assay for Burst Rate, Shafer Lab (AID 2284042; active = hit-call score of the fitted dose curve at least 0.9, where 1 is the maximum; inactive = score below 0.9). A digest of the protocol:
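Exposure ran continuously over 12 days of network development in rat cortical cultures, with compound refreshed during full media changes on DIV 5 and 9. Single-electrode bursts per recording time, well-mean over active electrodes, trapezoidal AUC across days 5–12, fitted downward relative to DMSO.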

Test [9] in a line: CCTE_Shafer_MEA_dev_bursting_electrodes_number: CCTE's Neural Network Formation Assay for Number of Bursting Electrodes, Shafer Lab (AID 2284043).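 As to AC50: potency is for loss of bursting electrodes relative to DMSO.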 A digest of the protocol:
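Counted: electrodes with burst rate ≥1 per 2 min in each well. Cells: primary rat cortex, 1.5 x 10^5/well, on 16-electrode MEA wells. Exposure: DIV 0–12, compound renewed DIV 5 and 9. Recording days 5, 7, 9, 12; AUC vs DMSO baseline.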

A short description of test [10]: CCTE_Shafer_MEA_dev_per_burst_interspike_interval: CCTE's Neural Network Formation Assay for Burst Interspike Interval, Shafer Lab (AID 2284044; active = hit-call score of the fitted dose curve at least 0.9, where 1 is the maximum; inactive = score below 0.9;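 as to AC50: potency for a decrease of within-burst interspike interval below DMSO level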). A digest of the protocol:
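Readout is the average time between spikes inside single-electrode bursts, taken as a well mean across bursting electrodes. Cortical neurons from rat developed networks on MEA plates under continuous 12-day exposure; recordings on days 5, 7, 9 and 12 were integrated by trapezoidal AUC.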

Test [11] can be described thus: CCTE_Shafer_MEA_dev_burst_duration_mean: CCTE's Neural Network Formation Assay for Mean Burst Duration, Shafer Lab (AID 2284045; active = hit-call score of the fitted dose curve at least 0.9, where 1 is the maximum; inactive = score below 0.9;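 as to AC50: curve fitted for loss meaning shorter burst duration than DMSO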). A digest of the protocol:
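Network-formation assay in primary rat cortical neurons; treatment spans twelve days of development. Mean burst duration per well is integrated by trapezoidal AUC and fitted in the loss-of-signal direction against DMSO baseline.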

Test [12] is described as follows: CCTE_Shafer_MEA_dev_interburst_interval_mean: CCTE's Neural Network Formation Assay for Mean Interburst Interval, Shafer Lab (AID 2284046; active = hit-call score of the fitted dose curve at least 0.9, where 1 is the maximum; inactive = score below 0.9;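 also: curve fitted for decrease in interburst interval relative to DMSO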). A digest of the protocol: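 Primary rat cortical neurons on PEI-coated 48-well MEA plates (laminin added with cells at plating) (16 electrodes/well), exposed from plating day 0 with renewal at DIV 5 and 9. Mean inter-burst interval averaged over bursting electrodes, AUC across days 5, 7, 9, 12; DMSO baseline.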

Test [13] in a line: CCTE_Shafer_MEA_dev_inter_network_spike_interval_mean: CCTE's Neural Network Formation Assay for Mean Inter-network Spike Interval, Shafer Lab (AID 2284047; active = hit-call score of the fitted dose curve at least 0.9, where 1 is the maximum; inactive = score below 0.9). A digest of the protocol:
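Mean time between consecutive network-spike peaks, recorded extracellularly (adaptive spike detection) on DIV 5, 7, 9 and 12, summarized as trapezoidal AUC. Rat cortical cultures on MEAs dosed continuously days 0–12, re-dosed at feeds; loss-of-signal fit relative to DMSO.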

Test [14] in a line: CCTE_Shafer_MEA_dev_active_electrodes_number: CCTE's Neural Network Formation Assay for Number of Active Electrodes, Shafer Lab (AID 2284040).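 Also: potency for loss of active electrodes versus DMSO so lower counts are hits.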 A digest of the protocol: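 Developing rat cortical networks on MEAs, exposed DIV 0–12. Value is the AUC of active-electrode counts (≥5 spikes/min) from days 5, 7, 9, 12, relative to DMSO.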

Each structure is given as a SMILES string. “And” between values parts separate entries of the source, which are not always exact repeats. Equal entries are not always repeated. Inconclusive results are not listed. A structure can be active in one record and inactive in another. The source made the active and inactive calls. The calls were made as follows, unless noted: active = hit-call score of the fitted dose curve at least 0.9, where 1 is the maximum; inconclusive = response in the unintended direction; inactive = score below 0.9.

Estrogen receptor (Homo sapiens), sequence (P03372 whole entry, looked up): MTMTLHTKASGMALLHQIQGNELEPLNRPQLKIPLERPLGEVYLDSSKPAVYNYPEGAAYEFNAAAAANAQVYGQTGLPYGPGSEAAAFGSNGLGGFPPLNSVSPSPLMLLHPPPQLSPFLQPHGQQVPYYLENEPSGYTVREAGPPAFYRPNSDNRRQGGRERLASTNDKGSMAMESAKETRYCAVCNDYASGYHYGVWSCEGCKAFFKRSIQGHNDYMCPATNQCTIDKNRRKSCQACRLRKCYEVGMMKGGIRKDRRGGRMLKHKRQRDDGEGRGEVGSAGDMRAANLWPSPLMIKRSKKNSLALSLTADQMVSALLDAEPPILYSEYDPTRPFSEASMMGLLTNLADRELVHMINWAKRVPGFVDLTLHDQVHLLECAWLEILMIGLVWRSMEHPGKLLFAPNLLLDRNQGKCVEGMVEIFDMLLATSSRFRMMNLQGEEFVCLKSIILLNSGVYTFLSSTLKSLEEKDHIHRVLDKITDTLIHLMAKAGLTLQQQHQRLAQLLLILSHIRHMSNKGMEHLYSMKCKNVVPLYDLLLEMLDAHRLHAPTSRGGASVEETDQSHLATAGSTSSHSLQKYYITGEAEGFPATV

As for `C=C[C@@]1(C)CC(=O)[C@]2(O)[C@@]3(C)[C@@H](O)CCC(C)(C)[C@@H]3[C@H](O)[C@H](OC(C)=O)[C@@]2(C)O1`, the AC50 in test [1] is 19.8 µM (active). The call in [2], in test [3] and in test [4] was inactive.
`CC(=O)OCc1ccccc1`: the molecule was called inactive in test [5], in test [2], in test [3] and in test [4].
`CO[Si](C)(C)OC`: the result in test [5], in test [2] and in test [4] was inactive.
With `O=C(O)CC(C(=O)O)S(=O)(=O)O` (stereo unspecified), the outcome in [5], in test [2], in test [3] and in test [4] was inactive.
As for `CCCCCCCCC(CO)CCCCCC` (stereo unspecified), the call in test [5], in [2] and in test [4] was inactive.
Regarding `CCOC(=O)C1=NOC(c2ccccc2)(c2ccccc2)C1`, the molecule was classed as inactive in test [5], in test [2], in test [3] and in test [4].
For `CCCCCCCCCC(C)=O`, the result in [5], in [1], in [2], in [3] and in [4] was inactive.
For the molecule `Cc1noc(NS(=O)(=O)c2ccc(N)cc2)c1C`, the result in test [6], in [7], in test [8], in test [9], in test [10] and in test [12] was inactive. In test [13], the molecule was classed as inactive. For the same molecule, in [11], the AC50 is 24.1 µM (active).
`CC(C)(C)NC(=O)[C@H]1CC[C@H]2[C@@H]3CC[C@H]4NC(=O)C=C[C@]4(C)[C@H]3CC[C@]12C`: the outcome in test [4] was inactive.
Regarding `Cc1ccc([N+](=O)[O-])cc1N`, the outcome in test [5], in [1], in test [2] and in test [4] was inactive.
On to `CCC(C)(O)CCCC(C)C` (stereo unspecified), for which the call in [5] and in [2] was inactive. For the same molecule, the AC50 in test [4] was 67.7 µM (active).
Take `CCCCCCOc1ccc(N)cc1`: the result in test [5] and in test [1] was inactive. The AC50 in [2] was 53.9 µM (active); in [4], 42.7 µM (active).
Turning to `C/C=C/C=C/CCCCCCCO`, the molecule was called inactive in test [5], in test [1], in test [2] and in test [4]. Also, the AC50 in [3] was 151 µM (active).
As to `CC1(C)[C@@H]2CC[C@@]1(C)C(=O)C2`, the molecule was called inactive in test [5], in test [2] and in [4].
For the molecule `CCCCCC[C@@H](O)C/C=C\CCCCCCCC(=O)OCC(O)CO` (stereo partly specified), the molecule was classed as inactive in test [5], in [1], in test [2], in test [3] and in [4].
Consider `COC(=O)c1ccccc1C`, for which the molecule was called inactive in test [5], in test [2], in test [3] and in test [4].
`CCCCCCCCCCCCc1ccc(O)cc1`: the AC50 in test [5] is 0.804 µM (active); in test [1], 72.1 µM (active); in [2], 1.01 µM (active); in test [3] it was 86.1 µM (active). For the same molecule, in test [4], the outcome was inactive.
For the molecule `O=C(O)c1ccc2c(c1)C(=O)OC2=O`, the molecule was classed as inactive in test [5], in test [2] and in [4].
With `CCCCCCCCCCCCCC(=O)OC(C)C`, the outcome in test [5], in test [2] and in [4] was inactive.
Take `CC(C)=CCCC(C)=CC#N`: the molecule was called inactive in [5], in test [2] and in [4].
Consider `O=S(=O)(O)c1ccc(N=Nc2c(O)ccc3ccccc23)cc1`, for which the AC50 is 71.3 µM (active) in [1] and 72.8 µM (active) in test [3]. Besides, the result in test [2] and in test [4] was inactive.
Turning to `CCCCNC(=S)NCCCC`, the outcome in [5], in [2] and in test [4] was inactive.
In the case of `O=C(O)/C=C/c1ccccc1`, the molecule was called inactive in test [5], in [1], in [2], in test [3] and in test [4].
Take `CCCCCCCCCC[N+](C)(CCCCCCCCCC)CCC[Si](OC)(OC)OC`: the outcome in [5] and in test [4] was inactive. For the same molecule, the AC50 in test [1] was 49.4 µM (active); in test [3], 100 µM (active).
Regarding `O=C(O)C1CCC(C(=O)O)CC1` (stereo unspecified), the molecule was called inactive in test [5], in test [1], in test [2] and in test [4].
Regarding `CC(C)(C)N`, the result in test [5], in test [2], in test [3] and in test [4] was inactive.
In the case of `O=C(O)c1cc(O)c2ccccc2c1O`, the AC50 in test [1] is 34.5 µM (active); in test [3] it was 56.4 µM (active). Besides, the outcome in test [4] was inactive.
`CC(=O)/C=C/C1C(C)=CCCC1(C)C` (stereo unspecified): the result in test [5], in [2], in test [3] and in [4] was inactive.
Turning to `C[N+](C)(C)CCCNS(=O)(=O)C(F)(F)C(F)(F)C(F)(F)C(F)(F)C(F)(F)C(F)(F)C(F)(F)C(F)(F)F`, the AC50 in [6] was 4.93 µM (active) and 2.98 µM (active); in test [7] it was 2.98 µM (active) and 4.47 µM (active); in [14], 1.13 µM (active) and 1.65 µM (active); in test [9], 1.55 µM (active) and 4.37 µM (active); in test [10], 2.98 µM (active); in test [12] it was 2.43 µM (active) and 4.96 µM (active). Also, the outcome in test [8], in test [10], in test [11] and in test [13] was inactive.
`C=CCOC(=O)c1ccc(C(=O)OCC=C)c(C(=O)OCC=C)c1`: the outcome in test [5], in test [1], in test [2] and in test [4] was inactive.
For `CCCCNS(=O)(=O)c1ccc(C)cc1`, the molecule was called inactive in test [5] and in test [2]. In test [4], the AC50 is 0.0002 µM (active).
